# High-throughput results (PubChem BioAssay)
# HepG2 tox: kills HepG2 cells in TGF-b inhibitor counter-screen. HepG2 CAGA-GFP viability, ATP luminescence, 18 h. Potency, µM (highest dose often 46.1 µM), inactives show top-dose activity change, negative = cytotoxicity, actives largely listed as cytotoxic. 410,000 compounds, 0.76% hits. AID 588856
#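 CellTiter-Glo luminescence gave cytotoxicity after 18 hours at 37 degrees C. The cells were HepG2 CAGA-GFP in 1% FBS DMEM, stimulated with 500 pg/mL TGF-beta after compound addition. %Activity was normalised to no-cell wells (complete cell-killing) and DMSO (no toxicity), and curves were fitted and classified.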
# RORgamma inh: blocks mouse ROR gamma transcriptional activity | P51450 | Drosophila S2 Gal4-RORgamma UAS-luciferase reporter, 20 h | Potency, µM (doses to about 53.6 µM), without a hit: at the highest dose activity change, negative = inhibition, usual class: inhibitors | 310,000 compounds, 5.4% hits | AID 2551; also: % is scaled to controls: 0 for no effect and ±100 for the full control effect; nearly all actives have a fitted effect of over 60% in size
# Target sequence (P51450 whole entry, looked up, the tested form may be a part): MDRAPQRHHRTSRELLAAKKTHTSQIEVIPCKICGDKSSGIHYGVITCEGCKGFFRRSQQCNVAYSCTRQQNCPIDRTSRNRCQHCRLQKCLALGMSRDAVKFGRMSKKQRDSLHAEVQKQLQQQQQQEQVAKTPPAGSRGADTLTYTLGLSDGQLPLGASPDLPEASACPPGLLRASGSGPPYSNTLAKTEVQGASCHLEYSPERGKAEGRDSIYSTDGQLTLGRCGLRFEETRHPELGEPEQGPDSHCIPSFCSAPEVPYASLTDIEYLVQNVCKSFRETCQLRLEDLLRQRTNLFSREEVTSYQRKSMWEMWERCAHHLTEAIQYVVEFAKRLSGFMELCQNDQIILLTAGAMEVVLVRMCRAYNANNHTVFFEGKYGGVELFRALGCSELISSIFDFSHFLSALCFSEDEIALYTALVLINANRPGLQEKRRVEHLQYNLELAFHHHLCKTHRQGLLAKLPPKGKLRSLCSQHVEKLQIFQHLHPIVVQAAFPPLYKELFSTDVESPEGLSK
#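 Using a luciferase readout, inhibitors were identified by reduced reporter activity in Drosophila cells coexpressing a copper-inducible Gal4–ROR gamma fusion and UAS-driven Photinus luciferase, incubated 20 hr after 700 uM copper sulfate.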
# VP16 counter: inhibits Gal4-VP16 luciferase reporter, ROR gamma counter-screen; 310,000 compounds, 3.5% hits; Drosophila S2 Gal4-VP16 UAS-luciferase, luminescence, 20 h; Potency, µM (series often up to 53.6 µM), for the others: at the highest dose activity, negative = inhibition, usual class: inhibitors;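 also: Gal4-VP16 expression switched on by copper sulfate through the metallothionein promoter; % is scaled to controls: 0 for no effect and ±100 for the full control effect; nearly all actives have a fitted effect of over 50% in size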
# TGFb SMAD3 inh: inhibitors of TGF-b signaling. AID 588855. 410,000 compounds, 1.2% hits. HepG2 CAGA-GFP TGF-b/SMAD3 reporter, GFP fluorescence, 18 h; TGF-beta stimulated, 500 pg/mL final. Potency, µM (highest dose often 46.1 µM), for inactives: at the highest dose activity, negative = inhibition, actives largely listed as inhibitors; also: % is scaled to controls: 0 for no effect and ±100 for the full control effect; nearly all actives have a fitted effect of over 65% in size
#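 TGF-beta reporter screen: HEPG2 CAGA-GFP, 1% FBS, 500 pg/mL TGF-beta final, 18 h; per-cell GFP summed per well; curves fitted and categorized by class.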
# ATXN viability: cell viability loss in ATXN counter-screen | S2 cells (HEK-293 line with an ATXN2-luciferase reporter) viability, CellTiter-Fluor protease fluorescence, 24 h | Potency, µM (series often up to 56.7 µM), most hits filed as cytotoxic | 400,000 compounds, 0.49% hits | AID 651635; also: nearly all actives have a fitted effect of over 40% in size
# ATXN2 expr inh: ATXN2 expression inhibition. 360,000 compounds, 0.72% hits. HEK-293 ATXN2-luciferase reporter, luminescence, 24 h. AID 1745845. Potency, µM (highest dose often 57 µM), for inactives: at the top dose activity change, negative = inhibition, usual class: inhibitors; also: % is scaled to controls: 0 for no effect and ±100 for the full control effect; nearly all actives have a fitted effect of over 55% in size
#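 qHTS (up to 57 uM final) was run with 24 h compound exposure of reporter cells at 37 °C. Each well was multiplexed: SteadyGlo luminescence measured ATXN2-luciferase expression after a fluorogenic Gly-Phe-AFC viability readout (25 uM final).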
# An asterisk follows results filed as active; i = inactive; u = inconclusive; x = no result given; [ ] = remark or other dose. Only some compounds are listed: those with a hit (about 6.1% of all), similar ones and a draw of the others. Calls follow the shape of the dose curve; as a rule, active = well fitted curve in the direction sought with a large enough effect; inconclusive = small, poorly fitted or top-dose-only effect, or another doubt; inactive = no such curve, though single readings can be large; an effect the other way counts as inactive or inconclusive. Potency is read from the fitted curve at half-maximal effect.
SMILES,HepG2 tox,RORgamma inh,VP16 counter,TGFb SMAD3 inh,ATXN viability,ATXN2 expr inh
COc1ccccc1C(=O)Nc1ccnn1C1CCN(Cc2cn(C)c3ccccc23)CC1,-42.2%,-8.8%,-6.8%,11.2µM*,u,x
CCOc1ccc(Nc2ncnc3c2nc2n3CCCCC2)cc1,-39.0%,x,x,0.0%,i,15.1%
O=C(Nc1ccncc1)c1cnn2c1NC(=C1CC1)C=C2C(F)F,2.3%,x,x,1.1%,x,x
COc1ccccc1/C=C/C(=O)NCC(=O)N/N=C/c1ccccc1,-4.2%,6.3%,9.3%,2.1%,i,-4.0%
O=c1c2ccccc2nc2c3ccccc3c(NCCN3CCOCC3)nn12,x,12.6µM*,20µM*,x,x,x
COC(C(=O)Nc1ccc(Cl)cc1C)c1ccccc1 (centres undefined),-0.2%,-2.1%,0.7%,-4.5%,i,3.7%
C[C@@H]1CCCCCCCCC(=O)OCCN(C(=O)OC(C)(C)C)[C@H](C)CCCCCCCCC(=O)OCCN1C(=O)OC(C)(C)C,11.5%,x,x,14.9%,i,0.4%
O=C(Nc1ccc2c(c1)OCO2)C(=O)c1c[nH]c2ccccc12,-19.1%,-17.3%,-1.5%,4.6%,u,x
Cc1ccc(C2c3c(oc4ccccc4c3=O)C(=O)N2c2ccc(C)cn2)cc1 (centres undefined),3.0%,x,x,0.9%,x,x
CCN(Cc1ccccc1)S(=O)(=O)c1ccc(C(=O)N(CCCN(C)C)c2nc3cc4c(cc3s2)OCO4)cc1,12.6µM*,u,u,15.8µM*,u,u
CCN(CC)CCn1c(NC(=O)c2ccc(C(F)(F)F)cc2)nc2ccccc21,0.0%,0.224µM*,0.355µM*,6.4%,i,-14.7%
OCCN(Cc1ccccc1)C(=S)Nc1ccc(F)cc1,-14.0%,-24.2%,4.9%,-1.8%,x,-7.3%
Cc1ccc(Nc2ccc(N3CCN(C(=O)c4cccc([N+](=O)[O-])c4)CC3)nn2)cc1,19.4%,x,x,u,x,x
FC(F)Oc1ccccc1/C=N/Nc1nc2ccccc2o1,-18.8%,u,u,-9.8%,i,21.4%
CCOC(=O)C1=C(C)N=c2s/c(=C/c3cccc([N+](=O)[O-])c3O)c(=O)n2C1c1ccc(OC)cc1OC (centres undefined),-7.9%,-11.3%[1.91 µM],-20.6%,7.2%,12.6µM*,-32.1%
C/C(=N\Nc1nc(-c2ccccc2O)nc2ccccc12)c1ccccc1,-11.1%,4.47µM*,u,-11.6%,i,-10.5%
CCOC(=O)c1c(C)[nH]c(C(=O)N/N=C\c2ccccc2O)c1C,-32.6%,1.58µM*,1.41µM*,-32.5%,u,u
COC(C(=O)C(O)C(C)O)C1Cc2cc3cc(OC4CC(OC5CC(O)C(O)C(C)O5)C(O)C(C)O4)c(C)c(O)c3c(O)c2C(=O)C1OC1CC(OC2CC(OC3CC(C)(O)C(O)C(C)O3)C(O)C(C)O2)C(O)C(C)O1 (centres undefined),23.4%,0.708µM*,0.794µM*,0.631µM*,x,x
Cc1ccc(NC(=S)Nn2cnnc2)c(C)c1,x,-13.6%,0.9%,x,x,x
COc1ccc(CNS(=O)(=O)c2ccc3c(c2)CCN3C(=O)C2CC2)cc1,-18.5%,-7.9%,15.8µM*,u,i,3.2%
CC(=O)N1CCN(C(=S)NCCc2ccccc2)CC1,-6.7%,22.4%,0.3%,-0.6%,i,x
Nc1[nH]c(=O)nc2c1ncn2C1OC(CO)C(O)C1O (centres undefined),-1.1%,x,x,3.8%,x,x
CC(=O)O[C@H]1C(=O)[C@@]2(C)C([C@H](OC(=O)c3ccccc3)[C@]3(O)C[C@H](OC(=O)[C@H](O)[C@@H](NC(=O)c4ccccc4)c4ccccc4)C(C)=C1C3(C)C)[C@]1(OC(C)=O)CO[C@@H]1C[C@H]2O (some centres undefined),0.2%,u,20µM*,u,u,-24.6%
CCc1cc2c(Sc3nc4ccccc4s3)ncnc2s1,-18.3%,8.91µM*,u,0.0%,u,u
CCn1c(-c2csc3c2CCCC3)n[nH]c1=S,-15.3%,3.98µM*,4.47µM*,3.6%,i,14.3%
SMILES,HepG2 tox,RORgamma inh,VP16 counter,TGFb SMAD3 inh,ATXN viability,ATXN2 expr inh
CC1CCc2c(C(=O)Nc3nccs3)csc2C1 (centres undefined),-0.8%,3.55µM*,8.91µM*,1.8%,i,64.0%
CCC(C)c1ccc(NC(=S)NN2CCOCC2)cc1 (centres undefined),-0.2%,2.24µM*,4.47µM*,u,i,20.1%
Cc1c(O)c(O)cc2c1oc1c3ccccc3oc(=O)c21,x,7.08µM*,u,x,x,x
Cc1ccc(NC(=O)c2ccc(NCCN)c([N+](=O)[O-])c2)cc1,-26.6%,6.31µM*,-28.4%,3.4%,i,15.1%
CCn1c(/C=C/c2ccccc2)nc2ccccc21,-60.5%,15.8µM*,u,-0.9%,i,55.9%
COc1ccc(Cl)cc1NC(=O)NCCc1c(C)nn(C)c1C,-4.5%,x,x,-18.0%,i,-6.7%
Cc1ccccc1Nc1c(-c2ccco2)nc2c(C)cccn12,-58.2%,x,x,0.6%,i,70.1%
COc1ccc(N2CCN(C(=O)CSc3nc4ccccc4nc3Cc3ccc(Cl)cc3)CC2)cc1,-16.5%,x,x,-65.7%,x,x
C#CCOCCOCCOCCNc1nc(N2CCN(C(=O)CCCCCCCCCCNC(=O)[C@H]([C@@H](C)CC)n3cc(CCCCCN)nn3)CC2)nc(N2CCN(C(=O)CCCCCCCCCCNC(=O)[C@@H]([C@H](C)O)n3cc(C)nn3)CC2)n1,-102.0%,x,x,u,15.8µM*,15.8µM*
Cc1cccc(C(=O)Nc2nnc(-c3ccco3)o2)c1,2.9%,0.501µM*,0.631µM*,-15.9%,i,-11.6%
Oc1ccc(Nc2ncnc3ccccc23)cc1,-14.0%,39.2%,u,-6.2%,i,x
COc1ccccc1CNC(=O)C1CCN(S(=O)(=O)c2c(C)noc2/C=C/c2cccs2)CC1,-23.1%,x,x,-8.9%,x,x
CCC1C(=O)NCCN1Cc1ccc2c(c1)CN(Cc1ccc3c(c1)OCCO3)CCO2 (centres undefined),x,x,x,x,i,x
CC1CCc2c(sc(NC(=S)NC(=O)c3ccccc3)c2C#N)C1 (centres undefined),4.2%,-44.6%,-7.4%,3.3%,i,52.1%
S=C(NCc1ccco1)N1CCN(C(c2ccccc2)c2ccccc2)CC1,-6.9%,12.6µM*,u,-12.1%,i,5.0%
NS(=O)(=O)c1ccc(N2N=C(c3ccccc3)CC2c2ccc(Br)cc2)cc1 (centres undefined),28.2µM*,x,x,u,u,u
COc1cccc(NC(=S)NC(=O)Cc2ccc(Cl)cc2)c1,-1.1%,7.08µM*,7.08µM*,-13.5%,i,-6.9%
